Laboratory results published in PubChem BioAssay AID1259343 (VanderVen Lab, College of Veterinary Medicine, Cornell …, 2017).
The whole screen tested about 6,200 compounds, of which about 2,900 (47%) were called active. So high a share suggests a set chosen from earlier hits. The list shows a part of the results. A number with no mark means an inactive call. Rule as the data show it: active = inhibition above about 50%; inactive = the rest.

Assay: Mycobacterium tuberculosis growth inhibition, primary screen (AID 1259343)
Conditions: inhibition: at 10 µM, active compounds read high; outcome: 10 uM

Row | SMILES | inhibition
1 | CCOC(=O)CCCCCCCCCCCCC1C=CCC1 (stereo not given) | -30.7%
2 | CCc1nc2ccc(C(=O)NCCOc3ccc(OC)cc3)cn2c1N(C=O)Cc1ccc(OC)cc1 | 47%
3 | Cc1cnc(C)c(Nc2nc(C(N)Cc3ccc(C(F)(F)F)cc3)cs2)n1 (stereo not given) | 81.1% (active)
4 | Cc1nn2c(NCCCN(C)C)cc(-c3ccccc3)nc2c1-c1ccccc1 | -0.28%
5 | CN(C)c1ccc(CN(C)S(=O)(=O)Cc2ccccc2)cc1 | 30.6%
6 | Cc1ccc(C(C)NC(=O)CN(C(=O)Cn2cnc(C)c2C)C(C)c2ccc(C)c(C)c2)cc1C (stereo not given) | 37.8%
7 | Cc1nc(NC(=O)C2CC2)sc1Cc1ccccc1Cl | 32.1%
8 | Cc1cc2c(F)ccc(C)c2nc1N1CCC(O)(C(=O)O)CC1 | 86% (active)
9 | COC(=O)[C@H]1[C@H]2C[C@@H]3c4[nH]c5cc(OC)ccc5c4CCN3C[C@H]2C[C@@H](OC(=O)c2cc(OC)c(OC)c(OC)c2)[C@@H]1OC | 45.9%
10 | N#Cc1c(F)cccc1Oc1ccc(C(=O)O)cc1 | 39.2%
11 | CCc1ccc(C(=O)Nc2ncc(C)s2)s1 | 62.1% (active)
12 | Oc1ccc(C=Nn2c(-c3ccco3)csc2=Nc2ccc(F)cc2F)c(O)c1 | 6.26%
13 | Oc1ccc2ccccc2c1C=NNC1=NCCC1 | 27.5%
14 | Cc1c(/C=C/c2ccc(Br)cc2F)n[nH]c(=O)c1C#N | 67% (active)
15 | COc1ccc(CNS(=O)(=O)c2ccc3c(c2)CCCC3)cc1 | -18%
16 | CC1Cc2ccccc2N1C(=O)C1CCN(c2ccc(C#N)cn2)CC1 (stereo not given) | -4.71%
17 | CCc1sc(-c2nnc(CSc3nnc(-c4ccco4)o3)o2)cc1C | -15.2%
18 | Cc1csc(Sc2ccc(NC(=O)C3CCC3)c(C)c2)n1 | 33.2%
19 | COc1ccccc1OCc1coc(-c2ccc(C)cc2C)n1 | 40.9%
20 | COC(=O)c1sccc1NC(=O)C=Cc1cccs1 | 81.4% (active)
21 | Cc1cccc(OCCC(=O)Nc2ccc3c(c2)oc(=O)n3C)c1C | 15.8%
22 | CCOC(=O)c1nnc2n(c1=O)CCN2c1ccc(OC)cc1 | 31.9%
23 | C=CCNC(=S)NN=C1CCC=C1CCCCC | 21.5%
24 | CCOc1ccccc1CSc1nc2ccsc2c(=O)n1C | 102% (active)
25 | Cc1csc(C(C)NCc2ccc(OCC(C)C)cc2)n1 (stereo not given) | 51.6% (active)
26 | CCCCCCCC1C(C#N)=C(N)SC(N)=C1C#N | 93.5% (active)
27 | CCOC(=O)COc1ccc(C)cc1C(=O)c1cnc2c(c1)COc1ccccc1-2 | 61.1% (active)

Row | SMILES | inhibition
28 | CN(Cc1nc(-c2ccccc2)no1)Cc1ccnc2ccccc12 | -26.1%
29 | CCc1ccc(C(CNC(=O)Cc2ccc(C(F)(F)F)cc2)N(C)C)cc1 (stereo not given) | 19.9%
30 | CC1CCc2nc(C(C#N)=Cc3cccs3)sc2C1 (stereo not given) | -38.8%
31 | N#CCOc1ccc(NC(=O)CCOc2ccc(F)cc2Cl)cc1 | 81.4% (active)
32 | Fc1ccc(SCCc2ccncc2)cc1 | 57.7% (active)
33 | COc1cc(NC(=O)C(C)Oc2ccc(F)c(F)c2)cc(OC)c1 (stereo not given) | 34.5%
34 | Cc1ccc(Nc2nc(-c3ccccc3)nc(Cl)c2N)cc1 | 45.9%
35 | CC(NC(=O)COc1ccc2cc(Br)ccc2c1)c1ccc(F)cc1 (stereo not given) | -32.3%
36 | CCOc1ccc(NC(=O)N2CCC(CCc3ccc(C(F)(F)F)cc3)CC2)cc1 | 78.8% (active)
37 | Cc1nc(COc2ccc(C(=O)NCc3ccc(F)cc3)cc2)cs1 | -15.9%
38 | O=S(c1ccccc1)c1ccc2nnnn2n1 (stereo not given) | -44%
39 | c1nc(NC23CC4CC(CC(C4)C2)C3)c2ccsc2n1 | -13.2%
40 | Cc1[nH]n2c(=O)cc(C(C)(C)C)nc2c1-c1ccc(Cl)cc1 | 101% (active)
41 | COc1ccc(OC)c(-c2nc3ccc(Br)cn3c2NC2CCCCC2)c1 | 10.8%
42 | O=C(O)c1sc2cc(Cl)cc(Cl)c2c1Cl | 92.8% (active)
43 | O=c1nc(SCc2cccc(C(F)(F)F)c2)nc2ccccn12 | -26.8%
44 | Cc1ccccc1Cc1nnc(CN(CC(C)O)c2ccccc2)o1 (stereo not given) | 80.1% (active)
45 | Cc1nc(-c2ccc(Cl)cc2)nc(N2CCNCC2)c1C | 79.2% (active)
46 | O=C1N(Cc2ccccc2)C(c2ccc(C(F)(F)F)cc2)C1(F)F (stereo not given) | 79.7% (active)
47 | Cc1ccn2c(=O)nc(SCc3ccc(Br)cc3)nc2c1 | 1.95%
48 | CCCc1nc(N2CCNCC2)c2c(C)nn(-c3ccc(F)cc3)c2n1 | 42%
49 | CCCCCCNC(N)=S | 72.8% (active)
50 | Cc1cnc(CNC(=O)C2CC2c2ccc(F)c(F)c2)o1 (stereo not given) | -29.9%
51 | COc1cccc(C(=O)CSc2nnc(NC(=O)c3cccc(Cl)c3)s2)c1 | 55.3% (active)
52 | C(=NNc1nc2ccccc2[nH]1)C(=NNc1nc2ccccc2[nH]1)c1ccccc1 | 79.8% (active)
53 | Fc1ccc(F)c(NC(=S)NC2CCCCC2)c1 | 42%
54 | O=C(O)c1csc(-c2ccc(Cl)cc2Cl)n1 | 39.2%

Row | SMILES | inhibition
55 | COc1ccc(Br)cc1CN(C)CC(=O)Nc1cc(Cl)cc(Cl)c1 | -7.89%
56 | O=C1C=C(O)c2ccccc2C1=O | 53.8% (active)
57 | Cc1ccc(-c2cnc(C(O)c3ccc(Cl)c(F)c3)[nH]2)cc1 (stereo not given) | 42.2%
58 | Clc1cccc(N2CCN(c3nnnn3-c3ccccc3)CC2)c1 | -17.8%
59 | C=CCN=c1scc(-c2ccc(OC(F)F)cc2)n1N=Cc1ccc2c(c1)OCO2 | -11.8%
60 | COC(=O)COc1cc(Cl)c(Cl)cc1Cl | 77.4% (active)
61 | O=[N+]([O-])c1ccc(NN=C2CC3CC=CC23)c([N+](=O)[O-])c1 (stereo not given) | 92% (active)
62 | FC(F)Oc1ccc(NC(=S)Nc2ccc3c(c2)OCCO3)cc1 | 85.3% (active)
63 | Fc1cccc(CN2CCN(Cc3ccc(-c4cccnc4)cc3)CC2)c1 | 46.7%
64 | CC(=O)c1cc(CN2CCC(C(=O)Nc3cccc(-c4cccc(F)c4)c3)CC2)cs1 | 91.3% (active)
65 | N#Cc1c(Cl)nsc1NC1CCSc2c(F)cccc21 (stereo not given) | 11.2%
66 | CCCCNC(=S)NN=Cc1ccc(C)o1 | 81.2% (active)
67 | Nc1ccc(S(=O)(=O)Nc2ccc([N+](=O)[O-])cc2O)cc1 | 53.9% (active)
68 | COC(=O)c1ccc(CSc2ncnc3c2nnn3Cc2ccc(F)cc2)o1 | 3.1%
69 | Oc1ccc(F)cc1C1=NNC(c2ccc(Cl)cc2)C1 (stereo not given) | 60.6% (active)
70 | O=C(Nc1ccccc1N1CCCC1)c1cc(C2CC2)on1 | 36.3%
71 | CC(=O)c1ccc(C(=O)N2CCC(C(=O)Nc3cccc(-c4ccco4)c3)CC2)s1 | 92.1% (active)
72 | COc1ccc(Cl)cc1C(=O)Nc1cc(-c2cccs2)nn1-c1nc(C(C)C)cc(=O)[nH]1 | 101% (active)
73 | CC(=O)Nc1cccc(OCc2ccc(F)cc2)c1 | 92.5% (active)
74 | CC(C)C(=O)N1CCC(NC(=O)c2cc(C3CC3)on2)CC1 | -6.02%
75 | COC(=O)C1=C(OC)C(=O)OC12C=CC(=O)C=C2 | -11.4%
76 | NC(=O)c1c(NC(=O)C2CCCCC2)sc2c1CCCC2 | -14.9%
77 | N#Cc1ncn(CC(=O)Nc2ccc(OC(F)F)c(Cl)c2)n1 | 73.2% (active)
78 | N#Cc1nc(COc2ccc(Br)cc2)oc1NCCCn1ccnc1 | 62.4% (active)
79 | CN(Cc1cc(-c2ccncc2)no1)Cc1ccc(Cl)s1 | 54.1% (active)
80 | CC(O)c1cccc(OCc2ccc(S(=O)(=O)C(F)F)cc2)c1 (stereo not given) | 88.2% (active)
81 | COc1ccccc1OCCCOc1ccccc1F | 80% (active)

Row | SMILES | inhibition
82 | COc1ccc(C(=O)C=Cc2ccccc2Br)c(OC)c1 | 23.5%
83 | O=C(CCl)N1N=C(c2cccs2)CC1c1ccco1 (stereo not given) | 101% (active)
84 | Cc1cc(C)cc(NC(=O)c2c[nH]c3c(c(C)nn3-c3ccccc3)c2=O)c1 | 45.9%
85 | CC(=NNC(=S)NC1CCCCC1)c1cccs1 | -36.2%
86 | O=c1c2c(F)c(F)c(F)c(F)c2on2c3c(nc12)CCCC3 | 44.8%
87 | CC(C)c1noc(C(C)Nc2ccc3c(c2)CCO3)n1 (stereo not given) | 1.87%
88 | CC(C)Oc1ccc(NC(=O)c2cc(Br)cn2C)cc1 | 23%
89 | O=C(O)c1cnc(/C=C/c2cccc(C(F)(F)F)c2)s1 | -17.4%
90 | CCN1C(=O)SC(Nc2ccc(OC)cc2)C1=O (stereo not given) | 78.9% (active)
91 | CSc1nc2c(c(-c3ccc(O)cc3)c1C#N)CCC2 | 48.4%
92 | CCCCCNC(=O)c1sc2[nH]c(=S)[nH]c(=O)c2c1C | 36.1%
93 | CCc1ccc(CN(C)C(=O)NCCC2CCCC2)cc1 | 99.2% (active)
94 | CN(Cc1ccoc1)C(=O)c1cn(Cc2cccc(C(F)(F)F)c2)nn1 | 14.9%
95 | CC(C(=O)Nc1cccc(Cl)c1)N(C)Cc1cccs1 (stereo not given) | 5%
96 | Nc1nc(-c2cc(F)ccc2F)cs1 | 77.2% (active)
97 | Cc1ccc(NC(=O)Cc2ccc(OC(F)F)cc2)cc1F | 48.2%
98 | CNc1ncc(CN(C)c2nccc(CCC(F)(F)F)n2)cn1 | 55.3% (active)
99 | Cc1noc(-c2ccnc(NCc3ccc(C#N)cc3)c2)n1 | 22.9%
100 | c1ccc(CCc2nc(-c3ccncc3)no2)cc1 | inactive
101 | Cc1nc(NC(=O)c2c(C)nn(CC(C)C)c2Cl)sc1C | 12.5%
102 | CCc1ccc(C(C)NC(=O)c2ccc(S(=O)(=O)C(F)F)cc2)cc1 (stereo not given) | -35.3%
103 | CN(CCO)CC(O)Cn1c2ccc(Br)cc2c2cc(Br)ccc21 (stereo not given) | 69.2% (active)
104 | Nc1nc(Cl)cc(N2CCN(Cc3ccc4c(c3)OCCO4)CC2)n1 | 6.34%
105 | CN(Cc1ccc(Cl)cc1)c1ccc2c(C3CC3)noc2n1 | 41.3%
